FBW7 activator: human FBW7 E3 ligase activation, primary screen | Q969H0 | AlphaScreen FBW7–phospho-cyclin E peptide binding, activator screen | normalized activity (activation), % at 26.1 µM | 0.13% of 650,000 active | AID 1259310; in the data active = normalized activity above about 1.9%;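 note: purified mutant Fbw7 with reduced substrate affinity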
GPR151 ag: human GPR151 activation. Q8TDV0. PathHunter beta-arrestin GPR151 cells, luminescence. activation, % at 11.2 µM. 1% of 650,000 active. AID 1508602; in the data active = activation above about 4.9%;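 note: 0% = median of compound wells and 100% = cells with positive control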
TEAD-YAP block: TEAD-YAP interaction inhibition. inhibition, % at 9.12 µM. 1.4% of 640,000 active. HEK-TIYL cells, TEAD-Gal4/YAP UAS-luciferase luminescence. AID 1259422; in the data active = inhibition above about 32%;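 note: 0% = median of test compound wells and 100% = reference inhibitor wells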
MITF inh: human MITF inhibition, primary screen. O75030. AlphaScreen MITF homodimerization, bead proximity signal. inhibition, % at 2.6 µM. 0.91% of 650,000 active. AID 1259374; in the data active = inhibition above about 50%;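 note: 0% = vehicle wells with protein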
* hit, by the source's call; ! = repeats disagree. Only some compounds are listed: those with a hit (about 3.4% of all), similar ones and a draw of the others.

SMILES	FBW7 activator	GPR151 ag	TEAD-YAP block	MITF inh
N#C/C(=C/c1ccccc1O)C(=O)Nc1ccc(O)cc1	0	-7	71*	3
CCOC(=O)c1cnc2c(OC)cccc2c1NCCCOC	0	1	19	8
O=C(Nc1ccc(O)c(-c2nc3ccccc3o2)c1)c1cccc2c(Br)cccc12	0	2	4	-12
Cc1ccc2nc(/C(C#N)=C/c3ccccc3OC(=O)c3ccccc3)[nH]c2c1	0	-1	52*	12
Cc1ccc2c(c1)N(CC(=O)Nc1ccc3c(c1)OCCO3)C(=O)CO2	0	-1	14	11
O=S(CC(O)COCc1ccccc1)c1ccccn1 (stereo not drawn)	0	1	-6	-4
NC(=O)c1ccc(Nc2nccc(-c3cccc(Nc4ccccc4)c3)n2)cc1	1	-2	46*	5
NC(=O)/C(=N/O)c1nc(-c2ccc(Br)cc2)cs1	0	0	9	-4
CC(C)CC(=O)Nc1ccc(-c2cn3ccccc3n2)cc1	0	-3	41*	7
CCOC(=O)c1[nH]c2c(c1C)C(=O)CC(c1cccc(OC)c1)C2 (stereo not drawn)	0	1	44*	-3
CC(C)(C)c1ccc(NC(=O)Nc2ccccc2NC(=O)c2ccccn2)cc1	-1	0	68*	-2
Cc1c(-c2nc3cnccn3c2NCc2ccccc2)cnn1C	0	-1	-9	10
O=C(Nc1onc2c1CCCC2)c1ccc2c(c1)OCCO2	0	-9	91*	-6
Cc1ccc(/C=C2/SC(=S)N(c3ccc(O)c(C(=O)O)c3)C2=O)o1	0	-1	-1	83*
COc1ccc(-c2nc(NCCCN3CCCC3=O)c3ncn(-c4ccccc4)c3n2)cn1	0	3	55*	-1
COc1cc(Nc2nc(NCCN3CCOCC3)nc3c2ncn3-c2ccsc2)cc(OC)c1OC	0	-1	6	2
CCC(C)N1C(=O)/C(=C/c2c(NCc3ccco3)nc3ccccn3c2=O)SC1=S (stereo not drawn)	0	1	43*	2
COc1cc(OC)cc(C(=O)Nn2c(-c3ccc(C(C)(C)C)cc3)nc3ccccc3c2=O)c1	0	-1	38*	-5
COC(=O)c1cnn(C(=O)c2ccncc2)c1N	0	-2	0	-3
COC(=O)c1ccc2c(=O)n(CC3CCCO3)c(SCC(=O)Nc3ccc(C)cc3)nc2c1 (stereo not drawn)	0	2	4	0
N#CC1=C2N=C(N)c3c(sc4c3CCCCC4)N2C2=C(C(=O)CCC2)C1c1ccc2c(c1)OCO2 (stereo not drawn)	0	0	6	7
Cc1cccc(C)c1NC(=O)C(c1ccc(Cl)cc1)N(Cc1ccco1)C(=O)c1ccc(-n2cnnn2)cc1 (stereo not drawn)	0	1	41*	-1
CCOC(=O)C1=C(Nc2ccc(F)cc2)CCCC1	0	1	2	24
Cc1ccc(C2=Nc3ccccc3N=C(c3ccc(C)cc3O)C2)cc1	0	2	-22	-3
COc1cccc(C2NC(=O)NC(C)=C2C(=O)Nc2ccc(F)cc2)c1OC (stereo not drawn)	0	-2	43*	-16
SMILES	FBW7 activator	GPR151 ag	TEAD-YAP block	MITF inh
COc1ccc(NC(=O)c2ccccc2Cl)cc1	0	-5	-12	8
C=Cc1ccc(CN2C(=O)C(C)Oc3ccc(C)cc32)cc1 (stereo not drawn)	0	0	-2	-7
COc1ccc(-c2cncc3ccc(C(=O)NCc4cnc(C)cn4)nc23)cc1	0	0	70*	3
COC(=O)c1ccc(OCCN2CCOCC2)cc1	0	2	-20	-5
O=C(NC1CCCC1)c1cc(-c2cccc(O)c2)on1	0	0	70*	-4
Cc1cnc(N2CCN(c3ccccn3)CC2)nc1Nc1ccccc1	0	-1	-3	6
CC(C)CNc1ncnc2ccc(Br)cc12	0	1	42*	-5
O=[N+]([O-])c1ccc(S(=O)(=O)NCCc2ccc(F)cc2)cc1	0	2	1	-20
Cc1cc(C(=O)COC(=O)c2ccc(O)cc2O)c(C)n1-c1ccccc1	0	-1	64*	9
C=CCc1ccccc1OCC(=O)N/N=C/c1ccc([N+](=O)[O-])cc1	0	1	33*	15
NS(=O)(=O)c1ccc(N=Nc2ccc(O)c3ncccc23)cc1	-1	-1	24	80*
COc1ccc(-c2cncc3ccc(C(=O)NCc4ccccc4OC)nc23)cc1	0	0	50*	12
COC(=O)CN1C(=O)S/C(=C/c2ccc(Br)cc2)C1=O	0	-1	-5	-9
C=CCN=C1NN=C(c2cc(C)n(CC=C)c2C)CS1	0	-3	89*	-2
COc1cccc(N2C(=O)/C(=C/C=C/c3ccco3)C(=O)NC2=S)c1	1	-2	6	57*
CCCOc1ccc(-c2nc(N3CCOCC3)c3ccccc3n2)cc1	0	0	4	17

Screens as filed in PubChem.
